DT40 TDP1 no CPT: qHTS for Inhibitors of human tyrosyl-DNA phosphodiesterase 1 (TDP1): qHTS in cells in absence of CPT; actives 15% (n = 420,000); Potency, µM (doses to about 46.2 µM), for the others: at the highest dose activity change, negative = growth inhibition, actives largely listed as inhibitors; AID 686978, 2013; DT40 Tdp1-/- hTDP1 cells, no CPT, ATP luminescence, 48 h; further: potency means the concentration at half of the fitted maximal effect; nearly all actives have a fitted effect of over 55% in size
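Cells were dispensed at 400 per well, compounds added by pin tool, plates incubated ≥48 hr at 37 °C, then CellTiter-Glo added for 30 min at room temperature before luminescence reading. Line: DT40 Tdp1-/- complemented with hTDP1; camptothecin omitted.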
HT1080 IDH1KD tx: HT-1080 IDH1 knockdown cell toxicity (counter line). HT-1080 IDH1 knockdown viability, ATP luminescence, 48 h. Potency, µM (doses to about 46.1 µM), inactives show at the highest dose activity, negative = toxicity, most hits filed as cytotoxic. actives 2% (n = 360,000). AID 686971;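 further: potency means the concentration at half of the fitted maximal effect; 0% = DMSO wells and -100% = cell-free medium wells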
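CellTiter-Glo luminescence after 48 h compound exposure at 37 degrees C of IDH1-knockdown HT-1080 cells in 5% FBS RPMI. %Activity scaled between DMSO wells and cell-free media wells, with curves fitted and assigned curve classes.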
IL1B secr inh: blocks inflammasome-driven IL-1 beta release; AID 743279; activity change, % at 57.5 µM; actives 4.7% (n = 360,000); THP-1 LPS/ATP IL-1B secretion, AlphaLISA, 16 h; active compounds read low; in the data active means activity change below about -50%; inconclusive means mostly about -30% to -49%
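Secreted IL-1B measured by AlphaLISA bead assay after 16 h compound exposure of THP-1 cells; compounds (final up to 57.5 uM) added 1 h before LPS (250 ng/mL) and ATP (1.25 mM) stimulation; lower signal means less secretion.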
DT40 TDP1 CPT: DT40-hTDP1 cell growth loss with CPT | chicken DT40 Tdp1-/-;hTDP1 cells + 20 nM CPT, ATP luminescence, 48 h | Potency, µM (top dose mostly 46.2 µM), without a hit: at the top dose activity change, negative = growth inhibition, most hits filed as inhibitors | actives 12% (n = 420,000); further: potency means the concentration at half of the fitted maximal effect; nearly all actives have a fitted effect of over 55% in size
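Chicken DT40 Tdp1-/- cells complemented with human TDP1, 400 cells/well, exposed to compounds plus 20 nM camptothecin for at least 48 h at 37 C; viability read as ATP content by CellTiter-Glo luminescence.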
HT1080NT lethal: kills 2HG-producing HT-1080-NT fibrosarcoma cells; Potency, µM (titrated, usually from 46.1 µM), inactives show top-dose activity, negative = less viability, hits mostly cytotoxic; actives 1.6% (n = 360,000); HT-1080-NT fibrosarcoma viability, CellTiter-Glo ATP luminescence, 48 h;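 further: NT is the 2HG producing partner of a matched IDH1 knockdown line; potency means the concentration at half of the fitted maximal effect; 0% = DMSO-treated cells and -100% = media-only wells without cells; nearly all actives have a fitted effect of over 55% in size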
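Viability by CellTiter-Glo luminescence after 48 h compound exposure at 37C of HT-1080-NT cells (750/well, RPMI, 5% FBS). % activity scaled between DMSO wells and medium-only wells, then curve-fitted and categorized by curve class.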
uPA surface inh: inhibitors of cell surface uPA generation | cell surface uPA generation assay, qHTS | Potency, µM (highest dose often 38.3 µM), for inactives: top-dose activity change, negative = inhibition, hits mostly inhibitors | AID 540303 | actives 0.31% (n = 330,000); active means well fitted inhibition curve with a large enough effect; inconclusive means small, poorly fitted or top-dose-only effect; inactive means no such curve, though single readings can be large or run the other way; tested in mouse RAW 264.7 cells; further: potency means the concentration at half of the fitted maximal effect; nearly all actives have a fitted effect of over 55% in size
* hit, by the source's call; ? = inconclusive; / = not tested or not shown. A selection: hits, their analogues and other compounds. The true share with any hit is near 19%. Unless noted, the call rests on the fitted dose curve; in most records, active means well fitted curve in the direction sought with a large enough effect; inconclusive means small, poorly fitted or top-dose-only effect, or another doubt; inactive means no such curve, though single readings can be large; an effect the other way counts as inactive or inconclusive. Unless noted, on the % scale 0 is the no-effect control and ±100 the full control effect.

SMILES | DT40 TDP1 no CPT | HT1080 IDH1KD tx | IL1B secr inh | DT40 TDP1 CPT | HT1080NT lethal | uPA surface inh
CC(C)(C)c1ccc(NC(=O)COC(=O)C2(C)CC2(Cl)Cl)cc1 (stereo not drawn) | 23µM* | -11% | -7 | ? | -15% | -15%
CSCCOC(=O)C1=C(C)Nc2ccc(C)cc2S1 | 16µM* | -9% | ? | 21µM* | -8% | -1%
CCCCN(CC)CCOc1cccc2ccccc12 | ? | / | / | -28% | / | /
CCCN(CC(=O)Nc1ccc(F)c(F)c1F)C(=O)CN1C(=O)NC2(CCCCC2)C1=O | -21% | 0% | 0 | -1% | -1% | -4%
CC(=O)N=Nc1[nH]c(N)c2ccccc12 | 0% | 6% | 2 | 17% | 1% | -1%
CCCN1CCC(CCOc2ccccc2)(C(=O)OCC)CC1 | 1% | 1% | 1 | -6% | 2% | 14%
COC(=O)Cc1ccc(NC(=S)N2CCN(CCO)CC2)cc1 | -2% | 7% | 15 | 2% | 4% | -6%
O=S(=O)(c1ccccc1)N1N=C(c2ccccc2)CC1c1ccccc1F (stereo not drawn) | ? | -11% | -22 | 16µM* | -9% | -9%
CCOC(=O)c1nnc(-c2ccc(C)cc2)nc1Oc1ccccc1Cl | ? | 23µM* | ? | ? | 23µM* | -12%
O=C(Cc1cccs1)Nc1c(C(=O)Nc2ccc(F)cc2)oc2ccccc12 | -21% | / | / | -25% | / | /
Oc1ccccc1C1CC(c2cccs2)=NC(c2cccc(Br)c2)N1 (stereo not drawn) | 21µM* | ? | -10 | 15µM* | ? | -12%
O=C(NCc1ccccc1F)C(=O)NCC(c1cccs1)S(=O)(=O)c1cccs1 (stereo not drawn) | ? | / | / | -27% | / | /
O=S(=O)(NCc1ccc(F)cc1)c1ccc2[nH]c3c(c2c1)CCCC3 | 16µM* | / | / | ? | / | /
O=[N+]([O-])c1ccc(N/N=C\c2cccn2-c2ccccc2)nc1 | ? | ? | 93 | 12µM* | ? | 13%
CSc1cccc(NC(=O)C2CCCN(S(=O)(=O)c3ccc(F)cc3)C2)c1 (stereo not drawn) | 8.2µM* | ? | -15 | 10µM* | -30% | -3%
COc1ccc(-c2cc3nc(NCCN4CCCC4)n(C)c(=O)c3s2)cc1OC | 18µM* | -11% | -15 | ? | -29% | /
Cc1cccc(NNC(=O)C2CCC2)c1 | 0% | 7.3µM* | 7 | 5% | 7.3µM* | -25%
Cc1cc(C)c(C#N)c(SCC(=O)c2cc(C)n(CCc3ccccc3)c2C)n1 | 18µM* | -10% | -11 | 18µM* | 0% | 6%
O=C(N/N=C/C(Cl)=C\c1ccccc1)c1ccco1 | 29µM* | 0% | -23 | -20% | 0% | -6%
N#Cc1cccc(NC(=O)C2CCN(c3nc(-c4ccc(Cl)cc4)no3)CC2)c1 | 16µM* | / | / | 13µM* | / | /
CCSC1=C(C#N)C(c2cccs2)C(C(=O)OC)=C(C)N1 (stereo not drawn) | ? | 9% | -7 | 2% | 1% | -2%
O=C(NCc1ccncc1)c1cnn(-c2ncc3c(n2)-c2ccccc2CC3)c1C1CC1 | -8% | / | / | 10% | / | /
COc1ccc(/C=C2\Oc3cc(OCC(N)=O)ccc3C2=O)cc1OC | ? | -8% | -2 | ? | -4% | 4%
CN(CC(=O)Nc1cccc(F)c1)C(=O)c1ccc(N2CCOCC2)c([N+](=O)[O-])c1 | ? | -11% | 58 | ? | 0% | -4%
O=Cc1ccc2[nH]ccc2c1 | -2% | / | / | 7% | / | /
